Measurements: PubChem BioAssay (NCATS)
Inconclusive results are not listed. Calls of active or inactive are those of the source. Calls follow the shape of the dose curve; as a rule, active = well fitted curve in the direction sought with a large enough effect; inconclusive = small, poorly fitted or top-dose-only effect, or another doubt; inactive = no such curve, though single readings can be large; an effect the other way counts as inactive or inconclusive.

Columns and labels:
HEK293T [1] = experiment: qHTS assay to identify novel small-molecules to repurpose for Merkel cell carcinoma treatment (AID 1296009); conditions: MCC and control cell lines, CellTiter-Glo viability, 72 h; at 44.8 µM (top of the series) unless noted; also: nearly all actives have a fitted effect of over 60% in size
Summary of the method: (§1)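 Cell viability, measured as CellTiter-Glo luminescence, was normalized between DMSO and no-cell wells. The cells had been exposed to 8- or 11-point compound dilutions for 72 hr at 37 degree celsius.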

MCC-13 = experiment: as above; conditions: MCC and control cell lines, CellTiter-Glo viability, 72 h; series mostly up to 46 µM
Summary of the method: as §1

MCC-26 = experiment: as above; conditions: MCC and control cell lines, CellTiter-Glo viability, 72 h; series mostly up to 46 µM
Summary of the method: as §1

MKL-1 = experiment: as above; conditions: MCC and control cell lines, CellTiter-Glo viability, 72 h; series mostly up to 46 µM
Summary of the method: as §1

MKL-2 = experiment: as above; conditions: MCC and control cell lines, CellTiter-Glo viability, 72 h; series mostly up to 46 µM
Summary of the method: as §1

NIH3T3 = experiment: as above; conditions: MCC and control cell lines, CellTiter-Glo viability, 72 h; at 44.8 µM (top of the series) unless noted
Summary of the method: as §1

UISO = experiment: as above; conditions: MCC and control cell lines, CellTiter-Glo viability, 72 h; series mostly up to 46 µM
Summary of the method: as §1

WaGa = experiment: as above; conditions: MCC and control cell lines, CellTiter-Glo viability, 72 h; series mostly up to 46 µM
Summary of the method: as §1

C33A = experiment: Primary qHTS to identify gynecologic anti-cancer compounds using libraries of approved drugs and bioactive compounds (AID 1345084); conditions: Gynecologic cancer cell panel viability, ATPlite luminescence, 48 h; series mostly up to 57.5 µM; also: nearly all actives have a fitted effect of over 55% in size
Summary of the method: (§2)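 Cells, 1,000 per well, were allowed to settle for 16 h at 37 C before compound addition. Five concentrations were tested for 48 h, and viability was read by ATPlite luminescence after 15 min at room temperature.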

CAOV3 = experiment: as above; conditions: Gynecologic cancer cell panel viability, ATPlite luminescence, 48 h; series mostly up to 57.5 µM
Summary of the method: as §2

CASKI = experiment: as above; conditions: Gynecologic cancer cell panel viability, ATPlite luminescence, 48 h; series mostly up to 57.5 µM
Summary of the method: as §2

Es-2 = experiment: as above; conditions: Gynecologic cancer cell panel viability, ATPlite luminescence, 48 h; series mostly up to 57.5 µM
Summary of the method: as §2

HeLa = experiment: as above; conditions: Gynecologic cancer cell panel viability, ATPlite luminescence, 48 h; series mostly up to 57.5 µM
Summary of the method: as §2

Hek293T [2] = experiment: as above; conditions: Gynecologic cancer cell panel viability, ATPlite luminescence, 48 h, control line for the selectivity index; series mostly up to 57.5 µM
Summary of the method: as §2

JEG-3 = experiment: as above; conditions: Gynecologic cancer cell panel viability, ATPlite luminescence, 48 h; series mostly up to 57.5 µM
Summary of the method: as §2

OV90 = experiment: as above; conditions: Gynecologic cancer cell panel viability, ATPlite luminescence, 48 h; series mostly up to 57.5 µM
Summary of the method: as §2

PA-1 = experiment: as above; conditions: Gynecologic cancer cell panel viability, ATPlite luminescence, 48 h; series mostly up to 57.5 µM
Summary of the method: as §2

SKOV3 = experiment: as above; conditions: Gynecologic cancer cell panel viability, ATPlite luminescence, 48 h; series mostly up to 57.5 µM
Summary of the method: as §2

Tov-21-G = experiment: as above; conditions: Gynecologic cancer cell panel viability, ATPlite luminescence, 48 h; series mostly up to 57.5 µM
Summary of the method: as §2

Tov112D = experiment: as above; conditions: Gynecologic cancer cell panel viability, ATPlite luminescence, 48 h; series mostly up to 57.5 µM
Summary of the method: as §2

Measured: Potency

Cc1c(Cl)cccc1Nc1ccccc1C(=O)O
inactive: all assays above

O=C(Oc1ccccc1C(=O)O)c1ccccc1O
inactive: all assays above

CCn1cc(C(=O)O)c(=O)c2cnc(N3CCNCC3)nc21
inactive: all assays above

OCC(O)CN1CCN(c2ccccc2)CC1 (stereo unspecified)
inactive: all assays above

O=Cc1ccccc1C=O
inactive: all assays above

NCC(=O)CCC(=O)O
inactive: all assays above

CN(N=O)C(=O)N[C@@H]1[C@@H](O)[C@H](O)[C@@H](CO)O[C@@H]1O
not listed: SKOV3
inactive: all other assays above

COC(=O)[C@H]1[C@H]2C[C@@H]3c4[nH]c5cc(OC)ccc5c4CCN3C[C@H]2C[C@@H](OC(=O)COc2ccc(OC)cc2)[C@@H]1OC
inactive: all assays above

CC1(C)S[C@@H]2[C@H](NC(=O)Cc3ccccc3)C(=O)N2[C@H]1C(=O)O (tested in a mixture with another compound)
not listed: CAOV3
inactive: all other assays above

Cn1c(=O)c2c(ncn2CC2OCCO2)n(C)c1=O
inactive: all assays above

CC1CC(OC(=O)C(O)c2ccccc2)CC(C)(C)N1C (stereo unspecified)
not listed: CAOV3
inactive: all other assays above

CCCCCCCCCCCCOS(=O)(=O)O
inactive: all assays above

O=C(O)c1ccccn1
not listed: SKOV3
inactive: all other assays above

C[C@H]1O[C@H](O[C@H]2[C@H](O)[C@@H](O)[C@@H](O[C@H]3[C@H](O)[C@@H](O)[C@H](O)O[C@@H]3CO)O[C@@H]2CO)[C@H](O)[C@@H](O)[C@@H]1N[C@H]1C=C(CO)[C@@H](O)[C@H](O)[C@H]1O
not listed: SKOV3
inactive: all other assays above

CN1CCOC(c2ccccc2)c2ccccc2C1 (stereo unspecified)
not listed: CAOV3
inactive: all other assays above

CCOC(=O)[C@H](CCc1ccccc1)N[C@@H](C)C(=O)N1C(=O)N(C)C[C@H]1C(=O)O
inactive: all assays above

O=c1cc[nH]c(=O)[nH]1
inactive: all assays above

CN1CCC[C@@H]1Cc1c[nH]c2ccc(CCS(=O)(=O)c3ccccc3)cc12
not listed: CAOV3
inactive: all other assays above

COc1ccc2cc1Oc1cc3c(cc1OC)CC[N+](C)(C)[C@H]3Cc1ccc(cc1)Oc1c(OC)c(OC)cc3c1[C@@H](C2)[N+](C)(C)CC3
inactive: all assays above

CCC(=O)c1ccc(O)cc1
inactive: all assays above

Oc1cccc(O)c1
inactive: all assays above

CCCCC/C(C=O)=C\c1ccccc1
inactive: all assays above

CCCCN(CCCC)CCCOC(=O)c1ccc(N)cc1
inactive: all assays above

CC12CCC(CC1)C(C)(C)O2
inactive: all assays above

CO/N=C(\C(=O)N[C@@H]1C(=O)N2C(C(=O)O)=C(CSc3nc(=O)c(O)nn3C)CS[C@H]12)c1csc(N)n1
not listed: CAOV3
inactive: all other assays above

C[C@@H]1CCN(C(=O)[C@H](CCCN=C(N)N)NS(=O)(=O)c2cccc3c2NC[C@H](C)C3)[C@@H](C(=O)O)C1
not listed: CAOV3
inactive: all other assays above

O=C1O[C@H]([C@@H](O)CO)C(O)=C1O
inactive: all assays above

CNC(=O)Oc1ccc2c(c1)[C@]1(C)CCN(C)[C@@H]1N2C
inactive: all assays above
